Measurements: PubChem BioAssay (Tox21)
Unmarked numbers belong to inactive results. Calls follow the shape of the dose curve; as a rule, active = well fitted activation curve with a large enough effect in the repeat runs; inconclusive = weak or mixed curves; inactive = flat fitted curve, though single readings scatter.

target: KiSS-1 receptor (Homo sapiens) (UniProt Q969F8); experiment: Human kisspeptin (KISS1R) small molecule agonists, calcium flux assay in KISS1R-HEK293 cells (AID 1920064); settings: KISS1R-HEK293, calcium flux fluorescence, agonist; series mostly up to 76.8 µM; activation: at the top concentration
Method in brief: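 Concentration-response testing used 15 concentrations in triplicate on human KISS1R-expressing HEK293 cells. Calcium-dependent fluorescence (Ex/Em 480/540) was followed kinetically for 3 min after compound transfer.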
% is scaled to controls: 0 for no effect and ±100 for the full control effect.

Chain of KiSS-1 receptor (Homo sapiens) (Q969F8 whole entry, looked up): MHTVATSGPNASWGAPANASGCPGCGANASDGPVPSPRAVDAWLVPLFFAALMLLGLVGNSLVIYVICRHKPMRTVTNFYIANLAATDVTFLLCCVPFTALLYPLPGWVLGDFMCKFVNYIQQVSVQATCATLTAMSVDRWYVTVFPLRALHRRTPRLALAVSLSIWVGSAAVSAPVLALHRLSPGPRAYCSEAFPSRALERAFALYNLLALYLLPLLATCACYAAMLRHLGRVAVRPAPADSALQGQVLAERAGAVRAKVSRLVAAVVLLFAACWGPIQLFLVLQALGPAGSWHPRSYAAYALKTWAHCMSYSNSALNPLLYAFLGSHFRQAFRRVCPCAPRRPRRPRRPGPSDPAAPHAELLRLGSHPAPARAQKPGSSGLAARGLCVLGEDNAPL

Point of comparison: `c1cc2c3c(c1)ccc1cccc(c13)C2`, “activation” value 6.86%. Against it:
- CCCCCC(=O)OCCc1ccccc1 — lower, 1.6%
- CCCCCCCC(=O)Oc1c(Br)cc(C#N)cc1Br — higher, 7.89%
- O=C(C(Cl)Cl)N1CCOC12CCCCC2 — lower, 2.85%
- COc1ccc(-c2coc3cc(O)ccc3c2=O)cc1 — lower, 0.384%
- O=S(=O)(O)c1ccc(Cl)cc1 — lower, 1.1%
- CC(C)OC(=O)C(C)N(C(=O)c1ccccc1)c1ccc(F)c(Cl)c1 (stereo not given) — lower, -0.0626%
- CN(C)CCCCl — lower, -3.45%
- C=C(C)C(=O)OC1CC(C)CC(C)(C)C1 (stereo not given) — lower, -1.63%
- Nc1cc(C(=O)O)ccc1Cl — lower, 1.74%
- O=C(O)CCCc1c[nH]c2ccccc12 — lower, 4.19%
- CCN(CC)c1cccc(C)c1 — lower, 0.224%
- CCCC(C)c1ccccc1O (stereo not given) — lower, -4.86%
- CCO[Si](C)(CCCOCC1CO1)OCC (stereo not given) — lower, 4.66%

Point of comparison: `O=C(O)c1cn(C2CC2)c2cc(Cl)c(F)cc2c1=O`, “activation” value -0.924% [at 35.3 µM]. Against it:
- CCOC(=O)N1CCC(Nc2ccc(Cl)cc2N)CC1 — higher, 2.66% [at 35.3 µM]
- CCCCCCCCCCOCC(O)CN (stereo not given) — higher, 4.78% [at 35.3 µM]
- CC(C)(Oc1ccc(Cl)cc1)C(=O)OCCCOC(=O)C(C)(C)Oc1ccc(Cl)cc1 — higher, 1% [at 35.3 µM]
- COc1ccc2nc(SCc3ncc(C)c(OC)c3C)[nH]c2c1 — higher, -0.461% [at 35.3 µM]
- CCOC(=O)c1c(N)sc2c1CCN(Cc1ccccc1)C2 — higher, -0.0468% [at 35.3 µM]
- CCCCNc1c(C(=O)OCC)c(C)nc2c1cnn2CC — higher, -0.619% [at 35.3 µM]
- O=C(NC1CCN(CCc2c[nH]c3ccccc23)CC1)c1ccccc1 — higher, 3.63% [at 35.3 µM]
- NC(CO)C(=O)NNCc1ccc(O)c(O)c1O (stereo not given) — higher, -0.535% [at 35.3 µM]
- CCCC(=O)O[C@]1(C(=O)CC)CC[C@H]2[C@@H]3CCC4=CC(=O)CC[C@]4(C)[C@H]3[C@@H](O)C[C@@]21C — higher, 0.139% [at 35.3 µM]

In the case of `COc1cc(C(C)C)ccc1C`, the activation is reported as 3.09% [at 15.8 µM].
